Screening results from PubChem.
FBW7 act: human FBW7 E3 ligase activation, primary screen. normalized activity (activation), % at 26.1 µM. 650,000 tested, 0.13% active. AlphaScreen FBW7–phospho-cyclin E peptide binding, activator screen; in the data active = normalized activity above about 1.9%;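 note: purified mutant Fbw7 with reduced substrate affinity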
MITF primary: blocks human microphthalmia-associated transcription factor; AlphaScreen MITF homodimerization, bead proximity signal; inhibition, % at 2.6 µM; 650,000 tested, 0.91% active; O75030; in the data active = inhibition above about 50%;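 note: 0% = vehicle wells with protein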
Target sequence (O75030 whole entry, looked up): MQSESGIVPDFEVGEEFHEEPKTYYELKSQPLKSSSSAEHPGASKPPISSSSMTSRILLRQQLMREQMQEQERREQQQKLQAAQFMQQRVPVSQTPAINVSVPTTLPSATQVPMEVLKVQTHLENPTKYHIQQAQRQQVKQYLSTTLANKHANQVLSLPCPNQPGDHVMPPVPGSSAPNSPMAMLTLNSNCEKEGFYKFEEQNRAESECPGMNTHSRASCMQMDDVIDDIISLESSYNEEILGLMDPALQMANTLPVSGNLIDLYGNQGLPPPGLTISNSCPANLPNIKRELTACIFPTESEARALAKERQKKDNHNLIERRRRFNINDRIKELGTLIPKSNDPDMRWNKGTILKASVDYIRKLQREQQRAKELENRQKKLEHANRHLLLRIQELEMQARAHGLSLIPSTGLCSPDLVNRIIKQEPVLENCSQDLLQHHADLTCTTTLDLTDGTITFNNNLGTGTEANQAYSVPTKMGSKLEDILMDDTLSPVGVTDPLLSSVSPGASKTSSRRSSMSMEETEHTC
TEAD-YAP block: TEAD-YAP interaction inhibition; HEK-TIYL cells, TEAD-Gal4/YAP UAS-luciferase luminescence; inhibition, % at 9.12 µM; 640,000 tested, 1.4% active; in the data active = inhibition above about 32%;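 note: 0% = median of test compound wells and 100% = reference inhibitor wells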
GPR151 ag: activators of human GPR151; Q8TDV0; PathHunter beta-arrestin GPR151 cells, luminescence; activation, % at 11.2 µM; 650,000 tested, 1% active; AID 1508602; in the data active = activation above about 4.9%;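 note: 0% = median of compound wells and 100% = cells with positive control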
* marks the source's active call; other numbers are inactive results. A selection: hits, their analogues and other compounds. The true share with any hit is near 3.5%.

SMILES | FBW7 act | MITF primary | TEAD-YAP block | GPR151 ag
Cc1c(C(=O)OCCOC(C)C)[nH]c2c1C(=O)CC(c1ccccc1)C2 (centres undefined) | 0 | 11 | 48* | 1
Cc1ccc(C2=N/C(=C\c3ccc(OCc4ccccc4)cc3)C(=O)O2)cc1[N+](=O)[O-] | 0 | 4 | 4 | -1
Cc1c(N=C2C(=O)N(CC(=O)O)c3ccccc32)c(=O)n(-c2ccccc2)n1C | 2.3* | 5 | 8 | -1
CS(=O)(=O)c1cc(C#N)c(N2CCNCC2)nc1-c1ccc(Cl)cc1 | 0 | 1 | 3 | 2
O=[N+]([O-])c1ccc(S(=O)(=O)N2CCN(Cc3ccccc3F)CC2)cc1 | 0 | 46 | -10 | -1
Nc1ccc2nc(N)sc2c1 | 0 | 12 | 2 | -2
C=CCc1cccc(/C=N/n2c(C)c3c(C)nnc(C)c3c2C)c1O | 0 | 15 | 1 | -1
CCN(CC)c1ccc(N2CCN(S(=O)(=O)c3cc(C)ccc3OC)CC2)nn1 | 0 | 9 | 54* | 1
CC1CCN(Cc2c(C(=O)N/N=C/C=C/c3ccccc3)nnn2-c2nonc2N)CC1 | 0 | 18 | 8 | 1
CC(C)Oc1ccccc1/C=C1/SC(N2CCOCC2)=NC1=O | 0 | -5 | 45* | 0
Fc1ccc(Nc2nc3nonc3n3nnnc23)cc1 | 0 | 6 | 46* | -6
CCCCC(=O)OCCCN1C(=O)c2cccc3c(N4CCCCC4)ccc(c23)C1=O | 0 | -2 | 0 | 1
FC(F)(F)c1cccc(CNc2nc(Oc3ccccc3)nc3c2ncn3-c2ccsc2)c1 | 0 | -6 | 74* | 1
O=C(CCl)NCc1ccc2[nH]c3c(c2c1)CCCC3 | 0 | 15 | 34* | 2
CSc1ccccc1CNC(=O)c1ccc(C)nc1NCc1cccnc1 | 1 | -12 | -2 | -1
COc1cc(/C=N/NC(=O)CNC(=O)c2ccccc2OC)ccc1O | 0 | -15 | 0 | 1
Cn1cc(-c2nc(Nc3ccc(-n4cnc(N5CCC(O)CC5)n4)cc3)ncc2F)cn1 | 0 | -5 | 85* | 0
O=S(=O)(NCc1ccco1)c1ccc(Oc2ccc(S(=O)(=O)NCc3ccco3)cc2)cc1 | 0 | 3 | 48* | 1
CN1C(=O)C(=Cc2ccc(I)o2)C(=O)N(C)C1=S | 0 | 81* | -1 | 1
COc1ccc(COCC(O)CNCCOCCO)cc1OC (centres undefined) | 0 | 5 | -4 | 0
COc1ccc(NC(=S)NNc2ccc(C(=O)O)cc2)cc1 | 0 | 2 | 40* | -1
COCCNCC(=O)N1c2ccccc2Sc2ccccc21 | 1 | 8 | 10 | 2
CC(C)n1cnc2c(NCc3nc4ccccc4[nH]3)nc(N3CCCC3CO)nc21 (centres undefined) | 0 | 7 | 72* | 0
CC(C)(C)C1CCc2c(sc3nc(CCC(=O)N4CCN(c5ccc(F)cc5)CC4)[nH]c(=O)c23)C1 (centres undefined) | 1 | -4 | 52* | -1
Cc1ccnc(NC(=O)COc2cc(C)ccc2C)c1 | 1 | 0 | -49 | 4
SMILES | FBW7 act | MITF primary | TEAD-YAP block | GPR151 ag
CN(CCc1nc2ccc(F)cc2[nH]1)C(=O)c1cc(COc2cccc3cnccc23)on1 | 0 | 2 | 55* | 0
COCCCNc1c(-c2ccc(Cl)cc2)c(=O)c1=O | 0 | -5 | 48* | -1
COc1ccc(-c2cc(C(=O)N/N=C/c3c(C)[nH]c4ccccc34)[nH]n2)cc1OC | 0 | 9 | 45* | 1
c1ccc(-c2nc(NCCN3CCOCC3)c3ncn(-c4ccccc4)c3n2)cc1 | 0 | 16 | 28 | 0
CC(=O)Nc1ccc(-c2cn3c4c(sc3n2)CCCC4)cc1 | 0 | -1 | -36 | 0
O=C(O)c1ccc(N2N=C(c3ccccc3)/C(=C/c3ccco3)C2=O)cc1 | -1 | 70* | 1 | 0
O=C(Nc1cccc(O)c1)c1cc(-c2ccc(Br)cc2)on1 | 1 | 7 | 74* | -6
COc1cc(C2CC(=O)Nc3ccc4ccccc4c32)cc(Cl)c1O (centres undefined) | 0 | 5 | -2 | 0
Cc1ccc(N2COc3ccc(Br)cc3C2)cc1 | 0 | 7 | 9 | 0
c1ccc2c(NC3CCCC3)nc(N3CCNCC3)nc2c1 | 0 | 2 | -5 | 2
COc1cc(-c2cc(C(=O)Nc3cc(C)[nH]n3)c3ccccc3n2)cc(OC)c1OC | 0 | -5 | 33* | 0
O=C(NCC1CCOCC1)c1cc(COc2ccc3ncccc3c2)on1 | 0 | -10 | 33* | 1
O=C(Cn1c(-c2ccccc2F)nc2ccccc2c1=O)Nc1ccc2c(c1)OCCO2 | 0 | 4 | -6 | 2
COc1cc(OC)c(NC(=O)c2sc3ncnc(N4CCC(C)CC4)c3c2C)cc1Cl | 0 | 4 | 5 | 1
Cc1ccc(S(=O)(=O)N2CCCCC2CCNC(=O)C(=O)NCCc2ccco2)cc1 (centres undefined) | 0 | 5 | 47* | 0
CC(=O)CC(=O)NC(C)c1ccccc1 (centres undefined) | 0 | 3 | 13 | 2
Cc1[nH]c2ccc(-c3nnc(SCC(=O)N4CCCCC4C)o3)cc2c1C (centres undefined) | 0 | -4 | 51* | 0
CC1=C(C(=O)OCCc2ccccc2)C(c2ccccc2[N+](=O)[O-])C2=C(CCCC2=O)N1 (centres undefined) | 0 | 12 | 48* | -1
c1cncc(-c2nc3c4ccccc4nc(N4CCC(N5CCCCC5)CC4)n3n2)c1 | 0 | 1 | 46* | 0
OCCCNc1ncnc2sccc12 | 0 | -4 | 5 | 3
COc1cc(/C=c2/sc3nc4ccccc4n3c2=O)cc(Br)c1OC | 0 | -1 | 3 | 0
Cc1cc(C)n2nc(N)nc2n1 | 0 | 8 | 3 | 0
COc1ccc(-n2c(/C=C/N(C)C)c([N+](=O)[O-])c3ccc(O)c(CN(C)C)c32)cc1 | 0 | 5 | 38* | -1
CCOCCCNC(=O)/C(C#N)=C/c1c(Oc2ccccc2F)nc2ccccn2c1=O | 0 | -8 | -3 | -6
CNC(=O)c1ccccc1Nc1cc(Nc2ccc3c(c2)CC(=O)N3C)ncc1C(F)(F)F | 0 | -3 | 65* | -2
SMILES | FBW7 act | MITF primary | TEAD-YAP block | GPR151 ag
COc1ccc(C2=CC(c3ccc(F)cc3)n3ncnc3N2)cc1 (centres undefined) | 0 | -1 | -14 | -2
CC1CCN(Cc2cc(Cl)c3cccnc3c2O)CC1 | -1 | 43 | 46* | 4
Cc1ccc(S(=O)(=O)N/N=C/c2sc3ccccc3c2O)cc1 | 0 | 22 | 51* | -1
NC(=O)c1ccccc1Nc1ncnc2c1nc1n2CCCCC1 | 0 | -11 | 48* | 1
CCn1c2ccccc2c2cc(CN3CCN(Cc4ccc5c(c4)c4ccccc4n5CC)CC3)ccc21 | 0 | 8 | 0 | 0
O=C(NCc1ccc(C(F)(F)F)nc1)c1ccc2cncc(-c3ccccc3)c2n1 | 0 | 13 | 49* | 1
Cn1c(=O)c2c(nc(Cl)n2Cc2c(F)cccc2Cl)n(C)c1=O | 0 | 2 | 1 | 2
O=C(Nc1cc(-c2cccs2)nn1CCO)C1CCC1 | 0 | -1 | 0 | 0
